SMILES strings stand for the structures. Several values for one entry are separate records, joined by “and”; a condition that tells them apart may be missing. Equal values may be shown once. Where a name gives a salt, the structure may show the parent alone.

In the experiment the test system is Neuro-2a. In words: neurite formation score, plate-normalized to DMSO control mean 5.04 (score (0-8 scale)); higher = more or longer neurites. The conditions noted are these: 1 µM. The protocol: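 Neuro-2a mouse neuroblastoma cells in PLL-coated 96-well plates were pre-treated for 1 h in DMEM(+) with each kinase inhibitor at 1 µM, then switched to serum-free DMEM(-) with inhibitor to induce neurite outgrowth and fixed about 2-3 h later. Three blinded observers scored neurite formation from 0 (no neurites) to 8 (long neurites on almost all cells).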
Compound `NC(=O)c1cccc(-c2cc(Nc3ccc(OC(F)(F)F)cc3)ncn2)c1` returned a neurite formation score of 5.14.
The compound `Cc1cc2c(F)c(Oc3ncnn4cc(OC[C@@H](C)OC(=O)[C@H](C)N)c(C)c34)ccc2[nH]1` had a neurite formation score of 3.57.
Compound `Cc1cc(Nc2nc(N[C@@H](C)c3ncc(F)cn3)ncc2Cl)[nH]n1` yielded a neurite formation score of 3.8.
For `Nc1cccc(-c2cc3c(Oc4cccc(O)c4)ncnc3[nH]2)c1`, the neurite formation score came to 1.88.
The compound `Cc1[nH]nc2ccc(-c3cncc(OC[C@@H](N)Cc4ccccc4)c3)cc12` returned a neurite formation score of 4.63.
In the case of `CCN1C(=CC(C)=O)Sc2ccc(OC)cc21` it was 4.96; in that of `Cc1[nH]c(/C=C2\C(=O)Nc3ccc(S(=O)(=O)N(C)c4cccc(Cl)c4)cc32)c(C)c1C(=O)N1CCN(C)CC1`, 3.57; in that of `O=c1sn(-c2cccc3ccccc23)c(=O)n1Cc1ccccc1` [Tideglusib], 4.21.
With `O=C1Nc2ccc(I)cc2/C1=C/c1cc(Br)c(O)c(Br)c1`, the neurite formation score was found to be 3.29.
With `c1ccc2c(-c3cnn4cc(-c5ccc(N6CCNCC6)cc5)cnc34)ccnc2c1`, the neurite formation score was 5.14 and 4.47.
`CSc1cccc(Nc2ncc3cc(-c4c(Cl)cccc4Cl)c(=O)n(C)c3n2)c1`: the neurite formation score amounted to 0.626.
In the case of `O=c1oc2c(O)c(O)cc3c(=O)oc4c(O)c(O)cc1c4c23` [Ellagic acid] it was 4.47; in that of `Cc1cc(C(C)Nc2ccccc2)c2nc(N3CCOCC3)cc(=O)n2c1` (configuration not stated), 4.47; in that of `CN(C[C@@H]1COCCO1)S(=O)(=O)Nc1ccc2ccc3ncc(-c4cnn(C)c4)cc3c(=O)c2c1`, 5.29.
`COc1cc(C(=O)NC2CCN(C)CC2)c(F)cc1Nc1ncc2c(n1)N(C1CCCC1)CC(F)(F)C(=O)N2C` returned a neurite formation score of 5.54.
For the compound `Cc1ccc(Nc2nccc(N(C)c3ccc4c(C)n(C)nc4c3)n2)cc1S(N)(=O)=O`, the neurite formation score was 3.91.
With `CC(C)CCN1c2nc(Nc3cc(F)c(O)c(F)c3)ncc2N(C)C(=O)C1C` (configuration not stated), the neurite formation score amounted to 4.21.
`CNC(=O)c1cc(Oc2ccc(NC(=O)Nc3ccc(Cl)c(C(F)(F)F)c3)c(F)c2)ccn1` [Regorafenib monohydrate] came in with a neurite formation score of 4.69.
`O=C1NCCSc2c1sc1ccc(O)cc21`: the neurite formation score was found to be 3.69.
The figure for `COc1cc2ncnc(Sc3nnc(C)s3)c2cc1OC` is 4.96; for `C=CC(=O)N1CCC(Oc2cc3c(Nc4ccc(Cl)c(Cl)c4F)ncnc3cc2OC)CC1` [Poziotinib] it is 4.14.
The compound `C=CC(=O)Nc1cc2c(Nc3ccc(F)c(Cl)c3)ncnc2cc1OCCCN1CCOCC1` [Canertinib (CI-1033)] gave a neurite formation score of 4.57.
`CCCCCCCCCCCCc1ccc(S(=O)(=O)Nc2nncs2)cc1` yielded a neurite formation score of 4.24.
`CCN(CC)CCNC(=O)c1c(C)[nH]c(/C=C2\C(=O)Nc3ccc(F)cc32)c1C` [Sunitinib]: the neurite formation score is 5.63.
Compound `O=c1cc(N2CCOCC2)oc2c1ccc1ccccc12` registered a neurite formation score of 4.8.
Turning to `Cc1c(CN2CCN(C(=O)[C@H](C)O)CC2)sc2c(N3CCOCC3)nc(-c3cnc(N)nc3)nc12`, the neurite formation score is 4.21.
`Cc1ccc(C(=O)Nc2ccc(CN3CCN(C)CC3)c(C(F)(F)F)c2)cc1C#Cc1cnc2cccnn12` displayed a neurite formation score of 1.24.
In the case of `Nc1ncnc2c1c(-c1cccc(OCc3ccccc3)c1)cn2C1CC(CN2CCC2)C1` (configuration not stated) it was 3.24; in that of `FC(F)(F)c1ccc(CNc2ccc(Cc3c[nH]c4ncccc34)cn2)cc1`, 3.54; in that of `CS(=O)(=O)N1CCN(Cc2cc3nc(-c4cccc5[nH]ncc45)nc(N4CCOCC4)c3s2)CC1`, 4.24.
Consider `CS(=O)(=O)N1CCN(Cc2cc3nc(-c4cccc5[nH]ncc45)nc(N4CCOCC4)c3s2)CC1` [GDC-0941 dimethanesulfonate], for which the neurite formation score was 2.8.
Take `CN(C)c1ccc(-c2nc3ncc(Cl)c(N4CCN(CC(=O)Nc5nccs5)CC4)c3[nH]2)cc1`: the neurite formation score worked out at 3.8.
As to `Cc1ccc(NC(=O)c2cccc(N(C)C)c2)cc1NC(=O)c1ccc(O)cc1`, the neurite formation score was 5.63.
In turn, `Cc1ccc(C(=O)Nc2cccc(C(F)(F)F)c2)cc1Nc1nc(-c2cccnc2)nc2c1cnn2C` showed a neurite formation score of 3.96.
Take `COc1cc2ncnc(Nc3ccc(F)c(Cl)c3)c2cc1OCCCN1CCOCC1` [Gefitinib (ZD1839)]: the neurite formation score worked out at 4.24.
On to `O=C(Cc1ccc(-c2ccc(OCCN3CCOCC3)cc2)cn1)NCc1ccccc1` [KX2-391 dihydrochloride], for which the neurite formation score amounted to 0.692.
The figure for `Nc1ccc(C(=O)Nc2cccc(-c3nc(N4CCOCC4)c4oc5ncccc5c4n3)c2)cn1` is 4.54.

The values are drawn from the supplement of paper PMC8047044.
